For part of these data: Potency and affinity values are given separately. Active and inactive are the calls of the source. Unless noted, no rule for the calls is given here.
What was measured:
[1] = target: L-lactate dehydrogenase (Plasmodium falciparum (isolate CDC / Honduras)) (UniProt Q27743); test: PfLDH activity inhibition – cell lysate, 3D7 strain, counter-screen for P. falciparum growth inhibition project (AID 2304);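 also: 0% = vehicle and 100% = reference inhibitor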; settings: P. falciparum 3D7 crude extract, LDH APAD/NBT absorbance; at 2 µM; stronger effect = higher value
[2] = target: Calcium-dependent protein kinase 1 (Plasmodium falciparum (isolate 3D7)) (UniProt P62344); test: PfCDPK1 kinase inhibitors, biochemical, TCAMS library (AID 1159585; cut-off not given, nearly all actives have IC50 up to about 0.98 µM;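 also: inhibitors leave more ATP so luminescence rises with inhibition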); settings: recombinant PfCDPK1, Kinase-Glo ATP depletion luminescence
[3] = target: Plasmodium falciparum protein kinase 6 (PK6, PF3D7_1337100) (UniProt Q8IDW1); test: PfPK6 kinase inhibitors, biochemical, TCAMS library (AID 1159586); settings: recombinant PfPK6, Kinase-Glo ATP depletion luminescence
[4] = target: Protein kinase 7 (PK7), Plasmodium falciparum 3D7 (PF3D7_0213400) (UniProt Q7YTF7); test: inhibition of Plasmodium PK7 catalytic activity – biochemical, TCAMS antimalarial set, Kinase-Glo luminescence (AID 1159587); settings: recombinant PfPK7, Kinase-Glo ATP depletion luminescence
[5] = target: Calcium-dependent protein kinase 4 (Plasmodium falciparum (isolate 3D7)) (UniProt Q8IBS5); test: PfCDPK4 kinase inhibitors, biochemical, TCAMS library (AID 1159588; cut-off not given, nearly all actives have IC50 up to about 0.91 µM); settings: recombinant PfCDPK4, Kinase-Glo ATP depletion luminescence
[6] = HepG2 cytotoxicity, primary screen, cytotoxicity control for P. falciparum antimalarial project, cell-based, ATP luminescence (AID 2303;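 active = inhibition above 50%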;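 also: 0% = DMSO wells and 100% = digitonin-killed cells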); settings: HepG2 viability, 24-48 h, at 10 µM, stronger effect = higher value
[7] = inhibition of 3D7 malaria parasite growth – strain 3D7 (AID 2306);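 also: 0% = DMSO wells and 100% = chloroquine plus artemisinin control wells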; settings: P. falciparum 3D7 erythrocytic growth, LDH absorbance, 72 h; at 2 µM; stronger effect = higher value
[8] = antimalarial activity against Dd2 strain (AID 2302;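 active = growth inhibition above 50% at the single 2 µM test dose, taken to imply half-maximal potency below 2 µM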;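 also: 0% = DMSO untreated growth and 100% = chloroquine plus artemisinin killed control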); settings: P. falciparum Dd2 in RBCs, LDH growth readout, 72 h; at 2 µM; stronger effect = higher value

Chain of Calcium-dependent protein kinase 4 (Plasmodium falciparum (isolate 3D7)) (Q8IBS5 whole entry, looked up): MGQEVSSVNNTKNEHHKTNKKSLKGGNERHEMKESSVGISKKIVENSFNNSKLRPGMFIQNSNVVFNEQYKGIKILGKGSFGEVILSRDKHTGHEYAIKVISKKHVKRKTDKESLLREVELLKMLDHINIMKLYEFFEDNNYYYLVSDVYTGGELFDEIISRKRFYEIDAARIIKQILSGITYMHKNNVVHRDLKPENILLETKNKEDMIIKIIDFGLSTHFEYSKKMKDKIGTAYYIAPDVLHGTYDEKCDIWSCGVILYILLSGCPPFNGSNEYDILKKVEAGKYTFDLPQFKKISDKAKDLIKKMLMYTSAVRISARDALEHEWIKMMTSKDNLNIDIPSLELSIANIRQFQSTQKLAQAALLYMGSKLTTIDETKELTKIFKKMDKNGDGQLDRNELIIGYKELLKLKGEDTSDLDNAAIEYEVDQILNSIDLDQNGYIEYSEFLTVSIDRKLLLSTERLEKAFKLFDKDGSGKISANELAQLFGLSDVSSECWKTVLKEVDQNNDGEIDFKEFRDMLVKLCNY
Chain of Calcium-dependent protein kinase 1 (Plasmodium falciparum (isolate 3D7)) (P62344 whole entry, looked up): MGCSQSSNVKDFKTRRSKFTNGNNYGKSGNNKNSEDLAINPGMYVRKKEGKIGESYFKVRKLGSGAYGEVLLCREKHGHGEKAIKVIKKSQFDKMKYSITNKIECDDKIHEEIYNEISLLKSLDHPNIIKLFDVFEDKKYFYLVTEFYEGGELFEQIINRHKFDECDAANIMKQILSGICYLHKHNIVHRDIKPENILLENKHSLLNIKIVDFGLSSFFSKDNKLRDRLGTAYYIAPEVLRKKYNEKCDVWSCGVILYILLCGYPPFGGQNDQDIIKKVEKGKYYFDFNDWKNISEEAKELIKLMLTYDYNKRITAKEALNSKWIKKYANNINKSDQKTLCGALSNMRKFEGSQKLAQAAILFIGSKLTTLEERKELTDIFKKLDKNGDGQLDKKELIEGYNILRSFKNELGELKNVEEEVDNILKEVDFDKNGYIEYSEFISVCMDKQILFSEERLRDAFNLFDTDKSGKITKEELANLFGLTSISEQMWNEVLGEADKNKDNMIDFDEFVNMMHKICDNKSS
Chain of Plasmodium falciparum protein kinase 6 (PK6, PF3D7_1337100) (Q8IDW1 1-305): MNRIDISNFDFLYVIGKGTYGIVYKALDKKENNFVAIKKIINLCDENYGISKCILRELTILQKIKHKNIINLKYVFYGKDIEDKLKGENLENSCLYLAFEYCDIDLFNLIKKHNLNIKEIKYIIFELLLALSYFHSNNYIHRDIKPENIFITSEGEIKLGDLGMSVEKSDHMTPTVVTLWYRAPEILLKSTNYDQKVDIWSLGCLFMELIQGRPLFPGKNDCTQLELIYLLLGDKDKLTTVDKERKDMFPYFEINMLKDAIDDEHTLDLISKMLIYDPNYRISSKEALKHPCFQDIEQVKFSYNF
Chain of Protein kinase 7 (PK7), Plasmodium falciparum 3D7 (PF3D7_0213400) (Q7YTF7 1-343): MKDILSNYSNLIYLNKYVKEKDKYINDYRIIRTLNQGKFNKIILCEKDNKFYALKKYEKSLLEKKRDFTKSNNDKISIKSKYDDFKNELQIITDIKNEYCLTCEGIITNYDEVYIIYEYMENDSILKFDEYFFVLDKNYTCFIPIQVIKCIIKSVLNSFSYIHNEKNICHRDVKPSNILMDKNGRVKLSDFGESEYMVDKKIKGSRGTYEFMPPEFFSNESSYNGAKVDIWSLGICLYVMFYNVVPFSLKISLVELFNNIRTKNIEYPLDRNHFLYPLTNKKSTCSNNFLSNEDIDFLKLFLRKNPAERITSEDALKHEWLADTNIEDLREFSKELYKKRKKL
Chain of L-lactate dehydrogenase (Plasmodium falciparum (isolate CDC / Honduras)) (Q27743 whole entry, looked up): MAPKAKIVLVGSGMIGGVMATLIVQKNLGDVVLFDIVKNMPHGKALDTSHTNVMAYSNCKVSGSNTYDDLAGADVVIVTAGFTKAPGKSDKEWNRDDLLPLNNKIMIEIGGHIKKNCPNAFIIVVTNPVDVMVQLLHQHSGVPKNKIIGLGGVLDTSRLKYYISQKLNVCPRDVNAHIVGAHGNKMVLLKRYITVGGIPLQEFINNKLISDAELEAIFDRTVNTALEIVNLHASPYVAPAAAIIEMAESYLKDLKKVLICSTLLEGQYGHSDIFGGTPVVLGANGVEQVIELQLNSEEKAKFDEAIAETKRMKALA

Clc1ccc(C=NNc2ccnc3cc(Cl)ccc23)cc1
inactive: inhibition [1] -3% | outcome [2] | outcome [3] | outcome [4] | outcome [5]

N#Cc1cc(N(CCCOc2cccc(OC(F)(F)F)c2)Cc2ccccc2C(F)(F)F)ccc1C(F)(F)F
active: growth inhibition [7] 94%
inactive: inhibition [6] 2% | inhibition [1] 0% | outcome [2] | outcome [3] | outcome [4] | outcome [5]

COc1ccc(C2CC(c3cccs3)=NN2C(=O)COc2cccc(C(C)=O)c2)cc1OC (stereo unspecified)
active: growth inhibition [7] 99%
inactive: inhibition [6] 10% | inhibition [1] -2% | outcome [2] | outcome [3] | outcome [4] | outcome [5]

Cc1nn(-c2ccccc2)nc1C(=O)N(Cc1ccc(-c2ccc(CNCCc3ccc(S(C)(=O)=O)cc3)cn2)cc1)C1CC1
active: growth inhibition [7] 84%
inactive: inhibition [6] 9% | inhibition [1] -2% | outcome [2] | outcome [3] | outcome [4] | outcome [5]

CCn1c(-c2nonc2N)nc2c(-c3cc4ccccc4s3)ncc(C(=O)N3CCC(N)C3)c21 (stereo unspecified)
inactive: inhibition [1] 5% | outcome [2] | outcome [3] | outcome [4]
active: growth inhibition [8] 66% | inhibition [6] 99% | growth inhibition [7] 98%

Cn1cccc1C(=O)Nc1cccc(-c2nn3ccccc3c2-c2ccnc(Nc3ccc4c(c3)OCCO4)n2)c1
inactive: growth inhibition [8] 27% | inhibition [6] 12% | inhibition [1] 4% | outcome [2] | outcome [3] | outcome [4]
active: growth inhibition [7] 95%

CCN(CC)CCCC(C)Nc1nc(C=Cc2ccc(Br)cc2)nc2cc(Cl)ccc12 (stereo unspecified)
inactive: inhibition [1] -6% | outcome [2] | outcome [3] | outcome [4] | outcome [5]

CCN(CC)CCNC(=O)c1ccc(Nc2ncc([N+](=O)[O-])c(Nc3ccccc3OC)n2)cc1
active: growth inhibition [8] 58% | inhibition [6] 59% | growth inhibition [7] 97%
inactive: inhibition [1] -6% | outcome [2] | outcome [4] | outcome [5]

O=C(Nc1nccs1)c1sc2ccccc2c1O
inactive: inhibition [6] -2% | inhibition [1] -1% | outcome [2] | outcome [3] | outcome [4] | outcome [5]
active: growth inhibition [7] 96%

Cc1ccc(-c2cnc3[nH]cc(-c4ccc(C(=O)O)c(C)c4)c3c2)cc1C
inactive: inhibition [6] 37% | inhibition [1] 0% | outcome [2] | outcome [3] | outcome [4] | outcome [5]
active: growth inhibition [7] 96%

CC(Sc1n[nH]c(-c2ccccc2Br)n1)C(=O)Nc1ccc(F)cc1 (stereo unspecified)
inactive: inhibition [6] -7% | inhibition [1] 1% | outcome [2] | outcome [3] | outcome [4] | outcome [5]
active: growth inhibition [7] 90%

Cc1cccc(Cn2ccc3c(N)nc(N)nc32)c1
active: growth inhibition [7] 82%
inactive: inhibition [1] 5% | outcome [2] | outcome [3] | outcome [4] | outcome [5]

CN(c1ccc(NC(=O)Nc2cc(C(F)(F)F)ccc2F)cc1)c1ccnc(NCCN2CCOCC2)n1
active: growth inhibition [8] 73% | inhibition [6] 67% | growth inhibition [7] 97%
inactive: inhibition [1] -2% | outcome [2] | outcome [4] | outcome [5]

Cc1nc(Nc2ccc(F)cc2)nc(N2CCc3ccccc3[C@@H]2C)c1C
active: growth inhibition [7] 92%
inactive: inhibition [6] 12% | inhibition [1] -3% | outcome [2] | outcome [3] | outcome [4] | outcome [5]

O=C(O)c1ccc(-c2cnc3ccc(NC4CCC(O)CC4)nn23)cc1 (stereo unspecified)
inactive: inhibition [6] 9% | inhibition [1] 3% | outcome [2] | outcome [3] | outcome [5]
active: growth inhibition [8] 90% | growth inhibition [7] 98%

CN(C)Cc1ccc(CNC2CCN(Cc3ccccc3Cl)CC2)cc1
active: growth inhibition [7] 82%
inactive: inhibition [6] 23% | inhibition [1] -3% | outcome [2] | outcome [3] | outcome [4] | outcome [5]

Cn1nc(-c2ccc(NC(=O)Nc3ccc4ccccc4c3)c(F)c2)c2cnc(NCCN3CCOCC3)nc21
active: inhibition [6] 62% | growth inhibition [7] 93%
inactive: growth inhibition [8] 3% | inhibition [1] 1% | outcome [2] | outcome [4] | outcome [5]

Clc1cccc(C=NNc2ccnc3cc(Cl)ccc23)c1
inactive: inhibition [1] -4% | outcome [2] | outcome [3] | outcome [4] | outcome [5]

CC(C)(C)c1cc(Cl)cc(C(=O)Nc2cc([N+](=O)[O-])ccc2Cl)c1O
active: inhibition [6] 79% | growth inhibition [7] 91%
inactive: inhibition [1] 2% | outcome [2] | outcome [3] | outcome [4] | outcome [5]

Cc1nc2ccccc2n1C1C[C@H]2CC[C@@H](C1)N2CCC1(c2ccccc2)CCN(C(=O)Nc2ccc(C(F)(F)F)cc2)CC1 (stereo partly specified)
inactive: inhibition [1] -2% | outcome [2] | outcome [3] | outcome [4] | outcome [5]

Fc1ccccc1C=NNc1ccnc2cc(Cl)ccc12
inactive: inhibition [1] -2% | outcome [2] | outcome [3] | outcome [4] | outcome [5]

O=C(Nc1ccccc1)Nc1cccc(-c2nn3c(OCCN4CCCC4)cccc3c2-c2ccncc2)c1
inactive: inhibition [6] 30% | inhibition [1] 4% | outcome [2] | outcome [3] | outcome [4]
active: growth inhibition [8] 98% | growth inhibition [7] 102%

O=[N+]([O-])c1ccc(-n2nc(-c3cccnc3)n(Cc3ccco3)c2=S)c(Cl)c1
active: growth inhibition [7] 95%
inactive: inhibition [6] 13% | inhibition [1] -1% | outcome [2] | outcome [3] | outcome [4] | outcome [5]

O=C(c1ccccc1)N1CCC[C@](CCCN2CCN(c3ccccc3O)CC2)(c2ccc(Cl)c(Cl)c2)C1
active: growth inhibition [7] 80%
inactive: inhibition [6] 16% | inhibition [1] -3% | outcome [2] | outcome [3] | outcome [4] | outcome [5]

CCc1cc2c3c(N)nc(N)nc3ccc2n1C(C)(C)C
inactive: inhibition [1] -11% | outcome [2] | outcome [3] | outcome [4] | outcome [5]
active: growth inhibition [7] 99%

Cc1ccccc1Cn1ccc2c3c(N)nc(N)nc3ccc21
active: growth inhibition [7] 100%
inactive: inhibition [1] -4% | outcome [2] | outcome [3] | outcome [4] | outcome [5]

COc1cc(Nc2nccc(-c3c(-c4cccc(NC(=O)c5c(F)cccc5F)c4)nn4ncccc34)n2)cc(OC)c1OC
active: growth inhibition [8] 97% | inhibition [6] 96% | growth inhibition [7] 98%
inactive: inhibition [1] 1% | outcome [2] | outcome [3] | outcome [4]

C[C@@H]1CN(c2ccc3[nH]cc(Sc4ccc(-c5cccs5)cc4)c3c2)C[C@H](C)N1
inactive: inhibition [6] 29% | inhibition [1] -4% | outcome [2] | outcome [3] | outcome [4] | outcome [5]
active: growth inhibition [7] 89%

NC(=O)c1sc(-n2cnc3ccc(C(=O)NCCN4CCOCC4)cc32)cc1OCc1ccccc1C(F)(F)F
active: growth inhibition [7] 81%
inactive: inhibition [6] -15% | inhibition [1] 1% | outcome [2] | outcome [3] | outcome [4] | outcome [5]

Nc1[nH]c2ccccc2c(=O)c1-c1nc2ccccc2s1
active: growth inhibition [7] 97%
inactive: inhibition [6] 16% | inhibition [1] -6% | outcome [2] | outcome [3] | outcome [4] | outcome [5]

CN(C)Cc1cccc(-c2ccc(NC(=O)c3ccc4c(=O)n(Cc5cnn(C)c5)cnc4c3)cc2)c1
active: growth inhibition [7] 80%
inactive: inhibition [6] 12% | inhibition [1] 2% | outcome [2] | outcome [3] | outcome [4] | outcome [5]

CC(=O)c1ccc(NC(=O)Nc2ccc(N(C)c3ccnc(Nc4cccc(CS(C)(=O)=O)c4)n3)cc2)cc1
active: growth inhibition [8] 98% | inhibition [6] 86% | growth inhibition [7] 100%
inactive: inhibition [1] -1% | outcome [2] | outcome [4] | outcome [5]

O=C(Nc1cccc(-c2nn3ccccc3c2-c2ccnc(Nc3ccc(-c4ccn[nH]4)cc3)n2)c1)c1c(F)cccc1F
inactive: outcome [3] | outcome [4]

C#CCNC(=O)c1ccc(-c2ccnc(Nc3cccc(CCCN4CCOCC4)c3)n2)s1
active: inhibition [6] 54% | growth inhibition [7] 82%
inactive: growth inhibition [8] 45% | inhibition [1] -4% | outcome [2] | outcome [4] | outcome [5]

COc1c(CN2CCOCC2)cccc1-c1cc2c(-c3ccc(C(=O)O)c(C(C)C)c3)ccnc2[nH]1
inactive: inhibition [6] 44% | inhibition [1] -3% | outcome [2] | outcome [4] | outcome [5]
active: growth inhibition [8] 90% | growth inhibition [7] 98%

COc1c(CN2CCCC2)cccc1-c1cc2c(-c3ccc(C(=O)O)c(C(C)C)c3)ccnc2[nH]1
active: growth inhibition [8] 98% | inhibition [6] 56% | growth inhibition [7] 99%
inactive: inhibition [1] -1% | outcome [2] | outcome [4] | outcome [5]

CN1CCC(NC(=O)c2cccc(Nc3cc(Nc4cccc(Br)c4)ncn3)c2)CC1
active: growth inhibition [7] 94%
inactive: growth inhibition [8] 6% | inhibition [6] 25% | inhibition [1] 1% | outcome [2] | outcome [4] | outcome [5]

Cc1ccc(Nc2nc3cc(Nc4ccnc(Nc5cccc(CS(C)(=O)=O)c5)n4)ccc3o2)cc1
inactive: inhibition [1] 4% | outcome [2] | outcome [4] | outcome [5]
active: growth inhibition [8] 81% | inhibition [6] 55% | growth inhibition [7] 101%

CS(=O)(=O)Cc1ccc(Nc2ncc(Cl)c(Nc3cccnc3C(N)=O)n2)cc1
inactive: inhibition [1] -4% | outcome [2] | outcome [4] | outcome [5]
active: growth inhibition [8] 97% | inhibition [6] 54% | growth inhibition [7] 97%

C(=N\Nc1nccc2sc(-c3ccccc3)cc12)/c1cccnc1
active: growth inhibition [7] 97%
inactive: growth inhibition [8] 10% | inhibition [6] -9% | inhibition [1] 8% | outcome [2] | outcome [4] | outcome [5]

COc1cccc(-n2ncc3c(N/N=C/c4ccc(CN(C)CCN(C)C)cc4)ncnc32)c1
active: growth inhibition [8] 91% | growth inhibition [7] 100%
inactive: inhibition [6] 29% | inhibition [1] -2% | outcome [2] | outcome [4] | outcome [5]

CC(=O)Nc1ccc(Nc2ncc([N+](=O)[O-])c(Nc3ccccc3C(N)=O)n2)cc1
inactive: inhibition [6] 42% | inhibition [1] 2% | outcome [2] | outcome [4] | outcome [5]
active: growth inhibition [8] 97% | growth inhibition [7] 98%

From PubChem BioAssay
